Experimental data as given in the supplement of paper PMC12350171.
Structures can show the parent of a compound that is named as a salt.

tested on: Haemophilus parainfluenzae; experiment: growth AUC normalised to DMSO control (fraction of control); higher = less growth inhibition, active = hit call of the paper; conditions: 20 µM;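 active = AUC significantly below DMSO controls by Student t-fit with adjusted P under 0.01; inactive = not significantly reduced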
How it was run: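 After two anaerobic passages, pathogens were added at a starting OD578 of 0.01 to pre-reduced mGAM plates holding compound at 20 μM with 1% DMSO; hemin and NAD were supplemented for Haemophilus parainfluenzae. Sealed with breathable membranes, plates were read at OD578 hourly for 24 h, in three biological replicates. The trapezoidal rule, applied up to the exponential-to-stationary transition, gave the growth-curve AUC, which was normalised to DMSO controls on the same plate.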

| SMILES | growth AUC normalised to DMSO control |
| --- | --- |
| CCCCOC(=O)c1ccc(N)cc1 [Butamben] | 1 (inactive) |
| C[C@@H]1C[C@H]2[C@@H]3C[C@H](F)C4=CC(=O)C=C[C@]4(C)[C@@]3(Cl)[C@@H](O)C[C@]2(C)[C@H]1C(=O)COC(=O)C(C)(C)C [Clocortolone pivalate] | 1.73 (inactive) |
| Cc1cn([C@H]2C[C@H](N=[N+]=[N-])[C@@H](CO)O2)c(=O)[nH]c1=O [Zidovudine] | 0.581 (active) |
| CCN1CCN(C(=O)N[C@@H](C(=O)N[C@@H]2C(=O)N3C(C(=O)O)=C(CSc4nnnn4C)CS[C@H]23)c2ccc(O)cc2)C(=O)C1=O [Cefoperazone dihydrate] | 0.0355 (active) |
| CCC(C)n1ncn(-c2ccc(N3CCN(c4ccc(OCC5COC(Cn6cncn6)(c6ccc(Cl)cc6Cl)O5)cc4)CC3)cc2)c1=O (stereo unspecified) [Itraconazole] | 1.09 (inactive) |
| CN(C(=O)C(Cl)Cl)c1ccc(OC(=O)c2ccco2)cc1 [Diloxanide furoate] | 0.954 (inactive) |
| Nc1ccc(S(=O)(=O)Nc2nccs2)cc1 [Sulfathiazole] | 1.03 (inactive) |
| COc1ccc(OC)c(C(O)CNC(=O)CN)c1 (stereo unspecified) [Midodrine hydrochloride] | 1.02 (inactive) |
| COc1cc(C)c(/C=C/C(C)=C/C=C/C(C)=C/C(=O)O)c(C)c1C [Acitretin] | 0.995 (inactive) |
| Cc1noc(NS(=O)(=O)c2ccc(N)cc2)c1C [Sulfisoxazole] | 0.939 (inactive) |
| CN1CCN(CC(=O)N2c3ccccc3C(=O)Nc3cccnc32)CC1 [Pirenzepine dihydrochloride] | 1.01 (inactive) |
